Source: PubChem
Pf growth 96h = inhibits malaria parasite growth, 96 h; hit rate 6.9% among 320,000; P. falciparum luciferase reporter growth, 96 h; Potency, µM (titrated, usually from 28.7 µM), actives largely listed as inhibitors
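P. falciparum expressing integrated firefly luciferase, in erythrocytes at 2% hematocrit, 0.05% parasitemia, incubated with compounds 96 h at 37 C, 5% CO2. Growth inhibition read as loss of luminescence; two-generation exposure targets delayed-death apicoplast inhibitors.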
FBPA Giardia inh = blocks Giardia fructose-bisphosphate aldolase activity; Potency, µM (highest dose often 59.6 µM), hits mostly inhibitors; purified Giardia FBPA; hit rate 0.71% among 290,000; AID 2451; A8B2U2; further: nearly all actives have a fitted effect of over 55% in size
Target sequence (A8B2U2 whole entry, looked up): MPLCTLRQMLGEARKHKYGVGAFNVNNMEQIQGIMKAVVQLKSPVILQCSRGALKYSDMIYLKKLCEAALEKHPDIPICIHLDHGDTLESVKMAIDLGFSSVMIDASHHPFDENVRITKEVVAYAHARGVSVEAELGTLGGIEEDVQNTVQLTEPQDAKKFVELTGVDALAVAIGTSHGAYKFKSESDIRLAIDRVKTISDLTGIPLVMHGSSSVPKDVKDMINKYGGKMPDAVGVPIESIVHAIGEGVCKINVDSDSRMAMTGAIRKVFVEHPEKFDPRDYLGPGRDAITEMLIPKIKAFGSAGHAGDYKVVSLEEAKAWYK
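40 nM FBPA preincubated 10 min at RT with compound (up to 57.5 uM final), then substrate plus GAPDH/TPI/NAD/arsenate coupling and diaphorase/resazurin added. Fluorescence read after 20 min at RT, 525/598 nm.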
NS1 inh = inhibitors of influenza NS1 protein function; Potency, µM (series often up to 46.1 µM); hit rate 0.4% among 270,000; AID 2326; calls by dose curve; further: actives are rising curves; nearly all actives have a fitted effect of over 50% in size
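Growth recovery, yeast-based: influenza A NS1 expressed in S. cerevisiae causes slow growth, and suppressors are detected by OD600. The parent strain without NS1 is used as positive control.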
Shiga toxin inh = inhibitors of Shiga toxin in Vero cells; inhibition, % at 38.7 µM; Vero cells, Shiga toxin protein synthesis inhibition reporter; hit rate 9.2% among 290,000; in the data active means inhibition mostly above about 28%, no sharp cut-off; inactive means mostly below about 43%
CHX counter = counter-screen hit for Shiga toxin inhibitors, cycloheximide | cell reporter, cycloheximide protein synthesis inhibition counterscreen | hit rate 12% among 300,000 | AID 2314 | max response, %; in the data active means max response mostly above about 13%, no sharp cut-off; inactive means mostly below about 14%; further: read at 38.3 µM for the half of the compounds with a filed dose
Pf growth 48h = P. falciparum growth inhibition at 48 hours (one generation). P. falciparum luciferase growth in erythrocytes, 48 h. Potency, µM (highest dose often 28.7 µM), most hits filed as inhibitors. hit rate 5.9% among 310,000. AID 504832
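Luciferase-expressing P. falciparum in infected erythrocytes (2% hematocrit, 0.1% parasitemia final) in RPMI 1640/0.5% Albumax were exposed to compound for 48 hours at 37 C, 5% CO2; growth read as luminescence.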
Hits are given with their value; . = inactive; ? = inconclusive; / = no result given; + = active, no number; [ ] = another dose, or the depositor's remark. Rows were chosen to be rich in hits. Some 21% of all compounds tested hit in one or more screens of this group. Unless noted, the call rests on the fitted dose curve; in most records, active means well fitted curve in the direction sought with a large enough effect; inconclusive means small, poorly fitted or top-dose-only effect, or another doubt; inactive means no such curve, though single readings can be large; an effect the other way counts as inactive or inconclusive.

SMILES	Pf growth 96h	FBPA Giardia inh	NS1 inh	Shiga toxin inh	CHX counter	Pf growth 48h
COc1cccc2cc(C(=O)OCC(=O)NCc3ccc4c(c3)OCO4)c(=O)oc12	.	.	.	67.5	37.9	.
Cc1[nH]c2ccccc2c1C(=O)C(=O)N1CCOCC1	?	/	.	.	.	.
CCOC(=O)c1cnn2c(N)c(C#N)cnc12	.	.	.	.	.	.[1.15 µM]
COc1ccc(NC(=O)CSc2ccc(-c3sc(C)nc3C)nn2)cc1	13µM	/	.	.	.	.
COc1cccc(NC(=O)Nc2nnc(N3C(C)CCCC3C)s2)c1 (configuration not stated)	?	.	.	.	.	13µM
COc1ccc(NC(=O)CCn2nnc(-c3ccc(C)cc3)n2)cc1OC	?	.	.	.	.	.
Cc1ccc2[nH]c3c(=O)n(CC(=O)N4CC(C)CC(C)C4)ncc3c2c1 (configuration not stated)	.	.	.	.	.	.
CC(NC(=O)c1ccccc1F)C1CC1 (configuration not stated)	.	.	.	.	.	.
COc1cccc(-n2nc(C(=O)Nc3ccc4c(c3)OCO4)c3ccccc3c2=O)c1	?	.	.	.	.	?
Cc1ccc(NC(=S)NN2CCOCC2)c(C)c1	15µM	.	.	.	.	.
COc1ccc(NC(=O)N2CCc3ccccc3C2)cc1	?	.	.	78.5	63.4	.
CCOC(=O)c1sc2ccc(S(=O)(=O)N3CC(C)CC(C)C3)cc2c1N (configuration not stated)	?	.	.	.	.	.
COc1cc2c(cc1NC(=O)c1cc(-c3ccccn3)nc3ccccc13)oc1ccccc12	.	.	?	.	.	.
CCc1ccccc1N(C)S(=O)(=O)c1cc(-c2cc(C)no2)ccc1OC	?	.	.	.	.	?
CCN(CC)c1ccc(NC(=O)/C=C\c2ccccc2Cl)cc1	1µM	.	.	64	27	?
CCC(=O)Nc1ccc(-c2nnc(SCC(=O)Nc3nccs3)n2C)cc1	.[5.75 µM]	.	.	.	.	.
O=Cc1ccc(-c2ccc(C(=O)O)cc2)o1	.	.	.	88	35	.
O=C(NC1CCCCC1)C1CCN(S(=O)(=O)c2cccc3nonc23)CC1	.	.	.	.	.	.
CCOC(=O)Cc1csc(NC(=O)CSc2nnc(-c3ccncc3)o2)n1	.	.	.	.	.	.
COc1ccc(-c2c[n+]3c(n2-c2ccccc2)CCCCC3)cc1	?	.	.	.	.	1.04µM
CC(=O)N1c2ccc(S(=O)(=O)N(C)CC(=O)NC3CCCC3)cc2CC1C (configuration not stated)	?	.	.	.	.	.
COc1ccc(N2CCN(CCCNC(=O)CN3C(=O)COc4ccccc43)CC2)cc1	.	.	.	.	.	?
COc1cc(/C=N/Nc2nc(Nc3ccccc3)nc(N3CCCCC3)n2)ccc1OCC(=O)O	?	.	/	.	.	.
Cc1nn(-c2ccccc2)c(Cl)c1/C=N/NC(=O)OC(C)(C)C	?	.	.	71	38	.
CCc1ccc(C(=O)NC(CCSC)C(=O)OC)cc1 (configuration not stated)	.	.	/	.	17	?
SMILES	Pf growth 96h	FBPA Giardia inh	NS1 inh	Shiga toxin inh	CHX counter	Pf growth 48h
Nc1c(C(=O)Nc2ccc(F)cc2)sc2nc(-c3ccco3)ccc12	.	.	.	.	32	.
CCOC(=O)c1c(C)n(C)c2c1cc(OC(C)=O)c1ccccc12	.	.	.	.	.	.
CCCNC(=O)C(=O)Nc1ccc(N(C)C)cc1	?	.	.	68	31	.
Cc1ccc(Cn2c(SCCN3CCCCC3)nc3c2c(=O)[nH]c(=O)n3C)cc1	3.7µM	?	.	.	.	.
Cc1cc(C2=NNC(=NC3CC3)SC2)c(C)n1Cc1ccco1	?	.	.	137	95	.
S=C(NCCc1ccccc1)NCc1cccc(Cl)c1	?	/	.	23	.	.
CCCn1c(N)c(N(CCOC)C(=O)CSc2cc(C)c3cccc(C)c3n2)c(=O)[nH]c1=O	.	/	/	/	/	?
O=C(Cn1c(O)c(/C=C2\C=Nc3ccccc32)sc1=O)N1CCOCC1	.	.	.	.	.	.
CCOC(=O)/C(C#N)=C/c1c(N2CCN(C)CC2)nc2c(C)cccn2c1=O	.	.	.	.	.	.
Cc1cc(NC(=O)c2cc(C(C)C)on2)nn1Cc1ccc(Cl)cc1	9.28µM	.	.	.	.	/
CCN(CC(=O)Nc1ccc(C(C)=O)cc1)CC(=O)Nc1ccccc1C(F)(F)F	.	.	/	.	.	.
CC1CCCN(C(=S)SCC(=O)c2cc(Br)cc(Br)c2O)C1 (configuration not stated)	.	.	.	.	.	.
CCCCNC(=S)NNC(=O)c1nn(C)c(C)c1Cl	.	.	.	74	29	.
CC1CCCC(NC(=O)Nc2cccs2)C1C (configuration not stated)	.	.	.	.	.	.
CC(=O)N1CCc2cc(S(=O)(=O)NC(C(=O)NC(C)c3ccccc3)C(C)C)ccc21 (configuration not stated)	?	/	.	.	.	.
Cc1ccc(C(=O)N/N=C/c2ccc(-c3ccc(Br)cc3[N+](=O)[O-])o2)o1	?	/	.	.	18	9.3µM
CCN(CC)S(=O)(=O)c1ccc(/C=C/C(=O)Nc2ccc(F)cc2F)cc1	6.6µM	.	.	64	32	?
O=c1c2ccccc2nnn1COc1ccc(F)cc1Cl	.	.	.	55	41	.
CC(C)C[C@@H](CC(=O)N[C@@H](CCC(=O)O)CC(=O)O)NC(=O)[C@@H]1CNCC[C@H]1NC(=O)C[C@H](CCCN)NC(=O)C[C@H](CO)NC(=O)[C@@H]1CNCC[C@H]1N	/	.	/	/	/	/
CC(C)(C)c1ccc(OCCOc2ccc(C(C)(C)C)cc2NC=O)c(NC=O)c1	2.62µM	.	.	.	.	10.4µM
COc1cc(C(=O)N2CCN(C(=O)c3cc(-c4ccc(Br)cc4)n[nH]3)CC2)cc(OC)c1OC	.	.	.	.	.	?
Cc1[nH]nc(Nc2ccc(C(C)C)cc2)c1[N+](=O)[O-]	.	.	.	54.5	57.4	.
Cc1cc(C2=CC(=O)C[C@H](c3ccc4c(c3)OCO4)C2)ccc1F	?	/	/	/	/	.
C/C=C1\COC(C(=O)NC)(C(F)(F)F)C=C1C=C1CCCCC1 (configuration not stated)	/	.	/	.	.	/
CC1(C)N=C(N)N=C(N)N1c1ccccc1	0.738µM	.	.	.	.	/
COc1cc(C)ccc1OCc1cc(C(=O)N2CCN(C3CCCCC3)CC2)no1	.	/	.	58	48	.
COc1cccc(CN(C)CC(=O)Nc2cc(S(=O)(=O)N3CCCC3)ccc2Cl)c1OC	?	/	/	/	/	11.7µM
O=C(Cc1ccccc1)c1nnc(-c2ccccc2)o1	?	.	.	.	14	.
O=C(CN(c1cccc(Cl)c1)S(=O)(=O)c1ccc(Cl)cc1)NCc1ccccn1	?	/	.	.	.	?
